Experimental data published in PubChem BioAssay AID1159580 (chemical genetic matrix, 2015).
About 2,000 (36%) of roughly 5,500 compounds were called active. Roughly 18% stayed inconclusive and do not appear here. No stated cut-off is given here; in the data, active means normalized growth mostly below about 0.91 (no sharp cut-off); inconclusive means no clear call, values can overlap the other calls; inactive means mostly above about 0.92. This is one part of the list.

Assay: chemical genetic growth profiling, strain panel (AID 1159580);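 further: tested at 20 µM; growth read once vehicle control cultures reached saturation at 30 °C; 1 = growth at the plate median or of vehicle wells; lower values mean less growth of the strain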
Conditions: growth OD

Measured: normalized growth

Cn1nnnc1SCC1=C(C(=O)O)N2C(=O)C(NC(=O)C(OC=O)c3ccccc3)C2SC1 (stereo unspecified)
inactive: S. cerevisiae deletion strains, locus YJR075W, strain HOC1, active compounds read low 1.01 | S. cerevisiae deletion strains, locus YKL009W, strain mrt4, active compounds read low 1.02 | S. cerevisiae deletion strains, locus YKL068W, active compounds read low 1.01 | S. cerevisiae deletion strains, locus YKL085W, strain MDH1 (second series), active compounds read low 1 | S. cerevisiae deletion strains, locus YKL085W, strain MDH1, active compounds read low 1 | S. cerevisiae deletion strains, locus YKL160W, strain elf1, active compounds read low 1.01 | S. cerevisiae deletion strains, locus YKL190W, strain CNB1, active compounds read low 1 | S. cerevisiae deletion strains, locus YKR001C, strain vps1, active compounds read low 1.02 | S. cerevisiae deletion strains, locus YKR026C, strain gcn3, active compounds read low 0.989 | S. cerevisiae deletion strains, locus YKR091W, strain srl3, active compounds read low 0.995 | S. cerevisiae deletion strains, locus YLL001W, strain dnm1, active compounds read low 1 | S. cerevisiae deletion strains, locus YLL026W, active compounds read low 0.997 | S. cerevisiae deletion strains, locus YLL041C, strain sdh2, active compounds read low 1 | S. cerevisiae deletion strains, locus YLR027C, strain aat2, active compounds read low 0.992 | S. cerevisiae deletion strains, locus YLR039C, strain RIC1, active compounds read low 1 | S. cerevisiae deletion strains, locus YLR058C, strain SHM2, active compounds read low 1 | S. cerevisiae deletion strains, locus YLR102C, strain apc9, active compounds read low 1.02 | S. cerevisiae deletion strains, locus YLR113W, strain HOG1, active compounds read low 0.941 | S. cerevisiae deletion strains, locus YLR221C, strain rsa3, active compounds read low 0.987 | S. cerevisiae deletion strains, locus YLR258W, strain gsy2, active compounds read low 0.998 | S. cerevisiae deletion strains, locus YLR262C, strain YPT6 (second series), active compounds read low 1.02 | S. cerevisiae deletion strains, locus YLR262C, strain YPT6, active compounds read low 1.04 | S. cerevisiae deletion strains, locus YLR268W, strain sec22, active compounds read low 1.01 | S. cerevisiae deletion strains, locus YLR320W, strain mms22, active compounds read low 0.993 | S. cerevisiae deletion strains, locus YLR330W, strain CHS5, active compounds read low 1 | S. cerevisiae deletion strains, locus YLR342W, strain FKS1 (second series), active compounds read low 0.999 | S. cerevisiae deletion strains, locus YLR342W, strain FKS1, active compounds read low 0.992 | S. cerevisiae deletion strains, locus YLR357W, strain rsc2, active compounds read low 0.94 | S. cerevisiae deletion strains, locus YLR370C, strain arc18, active compounds read low 0.989 | S. cerevisiae deletion strains, locus YLR371W, strain rom2, active compounds read low 1.02 | S. cerevisiae deletion strains, locus YLR384C, strain iki3, active compounds read low 0.991 | S. cerevisiae deletion strains, locus YLR418C, strain cdc73, active compounds read low 1.04 | S. cerevisiae deletion strains, locus YML016C, strain PPZ1, active compounds read low 1.01 | S. cerevisiae deletion strains, locus YML032C, strain rad52, active compounds read low 1.04 | S. cerevisiae deletion strains, locus YML120C, strain ndi1, active compounds read low 1.02 | S. cerevisiae deletion strains, locus YML124C, strain tub3, active compounds read low 1.02 | S. cerevisiae deletion strains, locus YMR058W, strain fet3, active compounds read low 0.998 | S. cerevisiae deletion strains, locus YMR078C, strain ctf18, active compounds read low 1.02 | S. cerevisiae deletion strains, locus YMR125W, strain sto1, active compounds read low 0.989 | S. cerevisiae deletion strains, locus YMR129W, active compounds read low 1 | S. cerevisiae deletion strains, locus YMR205C, strain PFK2, active compounds read low 1.02 | S. cerevisiae deletion strains, locus YMR223W, strain ubp8, active compounds read low 1.02 | S. cerevisiae deletion strains, locus YMR231W, strain pep5, active compounds read low 0.998 | S. cerevisiae deletion strains, locus YMR263W, strain SAP30, active compounds read low 0.999 | S. cerevisiae deletion strains, locus YMR307W, strain GAS1, active compounds read low 1.07 | S. cerevisiae deletion strains, locus YNL067W, strain RPL9B, active compounds read low 1 | S. cerevisiae deletion strains, locus YNL071W, strain lat1, active compounds read low 1 | S. cerevisiae deletion strains, locus YNL128W, strain TEP1, active compounds read low 1.02 | S. cerevisiae deletion strains, locus YNL153C, strain GIM3, active compounds read low 0.997 | S. cerevisiae deletion strains, locus YNL183C, strain NPR1, active compounds read low 0.934 | S. cerevisiae deletion strains, locus YNL209W, strain ssb2, active compounds read low 1 | S. cerevisiae deletion strains, locus YNL233W, strain BNI4, active compounds read low 0.993 | S. cerevisiae deletion strains, locus YNL248C, strain rpa49, active compounds read low 0.986 | S. cerevisiae deletion strains, locus YNL250W, strain rad50, active compounds read low 1.02 | S. cerevisiae deletion strains, locus YNL271C, strain bni1, active compounds read low 1.04 | S. cerevisiae deletion strains, locus YNL298W, strain CLA4, active compounds read low 1.05 | S. cerevisiae deletion strains, locus YNL307C, strain MCK1, active compounds read low 1.03 | S. cerevisiae deletion strains, locus YNL322C, strain KRE1 (second series), active compounds read low 1 | S. cerevisiae deletion strains, locus YNR049C, strain mso1, active compounds read low 0.988 | S. cerevisiae deletion strains, locus YNR052C, strain pop2, active compounds read low 1.03 | S. cerevisiae deletion strains, locus YOL006C, strain TOP1, active compounds read low 1.02 | S. cerevisiae deletion strains, locus YOL012C, strain htz1 0.769 | S. cerevisiae deletion strains, locus YOL147C, strain pex11, active compounds read low 1.02 | S. cerevisiae deletion strains, locus YOR001W, strain rrp6, active compounds read low 0.973 | S. cerevisiae deletion strains, locus YOR061W, strain CKA2, active compounds read low 1.01 | S. cerevisiae deletion strains, locus YOR069W, strain VPS5, active compounds read low 0.993 | S. cerevisiae deletion strains, locus YOR070C, strain gyp1, active compounds read low 0.985 | S. cerevisiae deletion strains, locus YOR080W, strain dia2, active compounds read low 1 | S. cerevisiae deletion strains, locus YOR083W, strain WHI5, active compounds read low 1.01 | S. cerevisiae deletion strains, locus YOR106W, strain vam3, active compounds read low 1.02 | S. cerevisiae deletion strains, locus YOR136W, strain idh2, active compounds read low 1.03 | S. cerevisiae deletion strains, locus YOR144C, strain elg1, active compounds read low 1.01 | S. cerevisiae deletion strains, locus YOR184W, strain ser1, active compounds read low 1.02 | S. cerevisiae deletion strains, locus YOR231W, strain MKK1, active compounds read low 0.983 | S. cerevisiae deletion strains, locus YOR265W, strain rbl2, active compounds read low 1.01 | S. cerevisiae deletion strains, locus YOR270C, strain vph1, active compounds read low 1.01 | S. cerevisiae deletion strains, locus YOR290C, strain snf2, active compounds read low 1.01 | S. cerevisiae deletion strains, locus YOR316C, strain cot1, active compounds read low 1.02 | S. cerevisiae deletion strains, locus YPL051W, strain arl3, active compounds read low 0.983 | S. cerevisiae deletion strains, locus YPL055C, strain LGE1, active compounds read low 1.02 | S. cerevisiae deletion strains, locus YPL078C, strain atp4, active compounds read low 1.01 | S. cerevisiae deletion strains, locus YPL106C, strain sse1, active compounds read low 1.01 | S. cerevisiae deletion strains, locus YPL240C, strain hsp82, active compounds read low 0.995 | S. cerevisiae deletion strains, locus YPL241C, strain CIN2, active compounds read low 1 | S. cerevisiae deletion strains, locus YPL256C, strain CLN2, active compounds read low 0.999 | S. cerevisiae deletion strains, locus YPR119W, strain clb2, active compounds read low 1.02 | S. cerevisiae deletion strains, locus YPR141C, strain kar3, active compounds read low 1.01 | S. cerevisiae deletion strains, locus YPR163C, strain tif3, active compounds read low 1.04 | S. cerevisiae deletion strains, locus YPR167C, strain met16, active compounds read low 1.02 | S. cerevisiae deletion strains, strain wtn01, active compounds read low 1.01 | S. cerevisiae strains, strain wild type, active compounds read low 1
